Assay outcomes from PubChem.
ALDH1A1 block = qHTS Assay for Inhibitors of Aldehyde Dehydrogenase 1 (ALDH1A1) | hit rate 7.3% among 220,000 | Aldehyde dehydrogenase 1A1 (Homo sapiens), P00352 | Purified ALDH1A1, NADH fluorescence, propionaldehyde substrate | AID 1030, 2008 | Potency, µM (titrated, usually from 75.3 µM), inactives show top-dose activity, negative = inhibition, usual class: inhibitors; active = well fitted inhibition curve with a large enough effect, not every such curve was filed as active; inconclusive = small, poorly fitted or top-dose-only effect, or another doubt; inactive = no such curve, though single readings can be large or run the other way;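 note: plate controls were no enzyme wells and a reference inhibitor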
Target sequence (P00352 whole entry, looked up): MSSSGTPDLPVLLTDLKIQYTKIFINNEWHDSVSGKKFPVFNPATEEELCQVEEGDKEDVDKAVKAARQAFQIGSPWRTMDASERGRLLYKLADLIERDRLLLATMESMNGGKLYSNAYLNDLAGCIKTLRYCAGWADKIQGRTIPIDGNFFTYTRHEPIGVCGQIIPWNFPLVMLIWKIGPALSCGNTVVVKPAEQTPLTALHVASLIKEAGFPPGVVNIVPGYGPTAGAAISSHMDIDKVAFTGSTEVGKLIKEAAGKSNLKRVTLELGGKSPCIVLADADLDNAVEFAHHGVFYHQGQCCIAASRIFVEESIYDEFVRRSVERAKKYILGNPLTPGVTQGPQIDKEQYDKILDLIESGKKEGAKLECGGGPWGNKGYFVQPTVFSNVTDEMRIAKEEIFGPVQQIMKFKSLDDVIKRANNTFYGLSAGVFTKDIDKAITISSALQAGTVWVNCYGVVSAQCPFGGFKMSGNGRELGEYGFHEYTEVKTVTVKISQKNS
KinaseGlo FLuc = Counterscreen for Luciferase (Kinase-Glo TM) Inhibition; Kinase-Glo luciferase, ATP luminescence, 8 min; AID 1379, 2008; Potency, µM (titrated, usually from 38.3 µM), for the others: top-dose activity change, negative = inhibition, most hits filed as inhibitors; Luciferin 4-monooxygenase (Photuris pensylvanica), Q27757; hit rate 0.28% among 200,000; note: % is set by controls: 0 for no effect and ±100 for the full control effect; nearly all actives have a fitted effect of over 60% in size
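Light output from Kinase-Glo luciferase with luciferin and 10 uM ATP in 50 mM imidazole pH 7.2, KCl, MgCl2, Tween 20, BSA; compound pin-delivered, 8-min ambient incubation, then luminescence read.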
HTT cytoprotect = qHTS Multiplex Assay to Identify Dual Action Probes in a Cell Model of Huntington: Cytoprotection (ATP); AID 1471, 2008; Potency, µM (titrated, usually from 56.4 µM), for the others: cytoprotection (ATP increase), most hits filed as activators; hit rate 0.14% among 230,000; PC12 HTT-Q103 induced, cytoprotection, ATP luminescence, 40 h; note: % of control where 0% means no effect; nearly all actives have a fitted effect of over 45% in size
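Huntington model: PC12 line, ecdysone-inducible HTTQ103 exon1–GFP, tebufenozide 100 nM. Test articles in a dose series. Endpoint luminescence from cellular ATP.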
HTT aggregate = qHTS Multiplex Assay to Identify Dual Action Probes in a Cell Model of Huntington: Aggregate Formation (GFP); PC12 HttQ103-GFP aggregates, Acumen cytometry, 40 h; Potency, µM (highest dose often 46.1 µM), inactives show at the highest dose activity change, negative = inhibition, hits mostly inhibitors; hit rate 1.1% among 220,000; note: % is set by controls: 0 for no effect and ±100 for the full control effect; nearly all actives have a fitted effect of over 60% in size
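PC12 cells with ecdysone-inducible HTT exon1 Q103-GFP, induced by 100 nM tebufenozide, given compounds in a concentration series. GFP aggregates (1–25 um, 6 SD above background) counted in lysates by laser-scanning cytometry, 488 nm excitation.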
Lamin A splicing = qHTS Assay for Modulators of Lamin A Splicing; HeLa LMNA splicing GFP/RFP minigene ratio, 48 h; Potency, µM (highest dose often 46.1 µM), inactives show at the top dose ratio change, negative = inhibition, usual class: inhibitors; hit rate 0.01% among 200,000; AID 1487, 2009; active = well fitted inhibition curve with a large enough effect in the signal ratio, with a control signal flat, not every such curve was filed as active; inconclusive = small, poorly fitted or top-dose-only effect, or effect the other way, or a change in a side signal; the % refers to the signal ratio; note: % is set by controls: 0 for no effect and ±100 for the full control effect
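S3 HeLa cells stably expressing lamin A-EGFP splicing minigene plus DsRed2, 600 cells/well, 48 h compound exposure at 37C. Laser-scanning cytometry; analysed as GFP (500-530 nm)/RFP (575-640 nm) total intensity ratio; 0.5% DMSO vehicle.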
HPGD inh = qHTS Assay for Inhibitors of HPGD (15-Hydroxyprostaglandin Dehydrogenase). purified HPGD, NADH fluorescence kinetic, PGE2 substrate. Potency, µM, without a hit: top-dose activity change, negative = inhibition, hits mostly inhibitors. hit rate 4.3% among 150,000. 15-hydroxyprostaglandin dehydrogenase [NAD(+)] (Homo sapiens), P15428; active = well fitted inhibition curve with a large enough effect, not every such curve was filed as active; inconclusive = small, poorly fitted or top-dose-only effect, or another doubt; inactive = no such curve, though single readings can be large or run the other way; note: % is set by controls: 0 for no effect and ±100 for the full control effect
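20 nM HPGD preincubated 15 min at room temperature with compound in 50 mM Tris-HCl pH 8, 0.01% Tween 20. Started with 1 mM NAD+ and 30 uM prostaglandin E2; NADH fluorescence (360/450 nm) read 5 times over 30-s intervals, last minus first.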
An asterisk follows results filed as active; ? = inconclusive; . = no result shown; [ ] = remark or other dose. Most compounds without a hit are left out; they make up all but 9% or so of the library. Unless noted, calls come from the whole dose curve; as a rule, active = well fitted curve in the direction sought with a large enough effect; inconclusive = small, poorly fitted or top-dose-only effect, or another doubt; inactive = no such curve, though single readings can be large; an effect the other way counts as inactive or inconclusive. Potency is the fitted concentration of half-maximal effect.

SMILES	ALDH1A1 block	KinaseGlo FLuc	HTT cytoprotect	HTT aggregate	Lamin A splicing	HPGD inh
CC(C)c1onc(C(=O)N2CCCCC2)c1[N+](=O)[O-]	?	2.8%	13.8%[10 µM]	12.3%	-15.0%	14.1µM*
NC(CCC(=O)NCS(=O)(=O)O)C(=O)O (stereo not given)	6.1%	1.6%	-27.3%	.	-19.5%	6.7%
O=S(=O)(Nc1ccccc1Cl)c1ccc(F)cc1	-4.6%	0.2%	18.3%	16.6%	-8.6%	-10.1%
CCCCn1c(SCC(=O)N2CCC(C)CC2)nc2cc(S(N)(=O)=O)ccc21	7.8%	1.2%	1.2%	15.4%	2.8%	28.2µM*
CC(CNC(=O)COc1ccccc1)OC(=O)Nc1cccc(Cl)c1 (stereo not given)	?	-0.1%	11.7%[10 µM]	13.9%	?	-14.6%
COc1ccc(NC(=O)C(C)NS(=O)(=O)c2ccccc2)cc1Cl (stereo not given)	?	1.3%	10.1%[10 µM]	0.4%	-16.3%	-2.6%
CC(C)OC(=O)CSc1nc2ncc(Cl)cc2[nH]1	-3.7%	-0.2%	3.7%	-17.4%	5.4%	-25.2%
COc1ccc(S(=O)(=O)n2nc(OC(C)=O)cc2N)cc1	0.0%	.	6.5%[10 µM]	-3.0%[9.22 µM]	.	.
O=C(O)COc1ccccc1/C=C1\SC(=Nc2ccc(F)cc2)N(c2ccc(F)cc2)C1=O	-16.7%	2.1%	-15.7%	11.3%	.	.
O=C(CSC(=S)N1CCOCC1)Nc1ncc2c(n1)CC(c1ccco1)CC2=O (stereo not given)	.	.	-3.8%[10 µM]	-0.5%[9.22 µM]	.	.
Cc1c(NC(=S)N/C(=N/S(=O)(=O)c2ccc(Cl)cc2)c2ccccc2)c(=O)n(-c2ccccc2)n1C	8.91µM*	.	14.5%[10 µM]	20.2%[9.22 µM]	.	.
Cc1ccc2nc(N3C(=O)C(O)=C(C(=O)c4ccco4)C3c3cccs3)sc2c1 (stereo not given)	?	-0.3%	-15.3%	-8.3%	1.1%	14.1µM*
CCC(=O)NC(c1ccccc1OC)c1ccc2cccnc2c1O (stereo not given)	0.5%	0.7%	-71.6%[10 µM]	3.16µM*	?	-10.7%
Cc1[nH]c(=O)c(C#N)cc1-c1ccccc1	?	2.0%	-3.3%[10 µM]	5.7%	-2.1%	?
Cc1ccc(CS(=O)(=O)CCC(=O)NCCC(C)C)cc1	7.7%	0.5%	-1.0%	8.9%	6.9%	4.2%
CCOC(=O)c1cnc(SC2CC(=O)N(c3ccc(OC)c(OC)c3)C2=O)nc1N (stereo not given)	?	0.6%	6.3%[10 µM]	-0.1%	-1.0%	-12.9%
O=C(CCN1C(=O)COc2ccccc21)NCCC1=CCCCC1	31.6µM*	-1.6%	2.0%[10 µM]	-0.7%	-11.2%	-12.7%
CC(C)Cn1c(-c2ccco2)csc1=Nc1cccnc1	12.6µM*	-2.7%	-4.5%	-17.2%	17.2%	-14.9%
Cc1cc(=O)oc(C)c1C(=O)OCC(=O)c1ccccc1	15.8µM*	3.2%	-3.6%[10 µM]	6.4%	17.8%	?
COc1ccc(CNC(=O)C(CC(C)C)N2Cc3ccccc3C2=O)cc1 (stereo not given)	.	.	.	.	-10.7%[46 µM]	.
COC(=O)c1ccc(NC(=O)CSc2ccccn2)cc1	?	-1.5%	-1.4%	7.2%	-2.3%	11.2µM*
O=C(Nc1nnc(-c2ccncc2)s1)Nc1ccccc1F	6.5%	4.1%	1.6%[10 µM]	-15.3%	-9.7%[46 µM]	.
CCCNC(=O)c1c(N)n(-c2ccc3c(c2)OCO3)c2nc3ccccc3nc12	-11.7%	-4.7%	-24.9%	2.5%	5.6%	-20.4%
O=C(O)c1cc(-c2ccc(/C=N/N3C(=O)C4C5C=CC(C6CC56)C4C3=O)o2)ccc1Cl (stereo not given)	12.6µM*	-4.6%	.	2.6%	.	.
Cc1ccc(OCC(=O)c2cc(C)c(C)cc2C)c([N+](=O)[O-])n1	3.55µM*	-1.7%	-34.4%	?	5.0%	-20.0%
COc1cc2c(cc1OC)C(c1ccc(-c3ccc(Cl)c(Cl)c3)o1)=NCC2	-4.7%	-23.2%	8.2%[10 µM]	8.91µM*	?	-8.4%
CCCOC(=O)CSC1=C(C#N)C(c2ccccc2Cl)CC(=O)N1 (stereo not given)	?	-0.2%	-3.7%	-22.4%	?	-4.1%
